Compound activity as filed in PubChem.
ALOX12 inhib: qHTS Assay for Inhibitors of 12-hLO (12-human lipoxygenase); Potency, µM (series often up to 57.1 µM), for the others: at the top dose activity change, negative = inhibition, most hits filed as inhibitors; 0.12% of 150,000 active; AID 1452, 2008; purified 12-hLO, xylenol orange hydroperoxide absorbance; Polyunsaturated fatty acid lipoxygenase ALOX12 (Homo sapiens), P18054; active means well fitted inhibition curve with a large enough effect; inconclusive means small, poorly fitted or top-dose-only effect; further: potency means the concentration at half of the fitted maximal effect; nearly all actives have a fitted effect of over 55% in size
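150 nM 12hLO, 25 mM Hepes pH 7.0 + 0.01% Triton X-100; cpd preinc 15 min RT; 40 uM arachidonic acid, 30 min RT; Fe-XO 30 min; A573/A405 ratio as read-out.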
PNC inhibitor: High Content Assay for Compounds that inhibit the Assembly of the Perinucleolar Compartment; PC3M PTB-GFP, PNC prevalence imaging, 16 h; stronger effect = lower value; activity change (PNC), negative = inhibition, % at 10 µM; 3.1% of 140,000 active;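 active means readout at or below -70, meaning at least 70% loss of cells showing the perinucleolar compartment, a nuclear body marking cancer cells; inconclusive means readout between -30 and a set limit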;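 further: plate controls were DMSO wells for no effect and camptothecin positive control wells for full effect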
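Read-out is percentage of cells bearing a perinucleolar compartment, from automated 20x imaging of fixed, Hoechst-stained PC3M PTB-GFP cells. Cells were seeded 4 h, then exposed 16 h to compound (23 nl of library stock) in duplicate plates.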
ALDH1A1 inh: qHTS Assay for Inhibitors of Aldehyde Dehydrogenase 1 (ALDH1A1) | Potency, µM (doses to about 75.3 µM), inactives show at the top dose activity, negative = inhibition, usual class: inhibitors | Purified ALDH1A1, NADH fluorescence, propionaldehyde substrate | 7.3% of 220,000 active | Aldehyde dehydrogenase 1A1 (Homo sapiens), P00352;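 further: potency means the concentration at half of the fitted maximal effect; plate controls were no enzyme wells and a reference inhibitor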
Target sequence (P00352 whole entry, looked up): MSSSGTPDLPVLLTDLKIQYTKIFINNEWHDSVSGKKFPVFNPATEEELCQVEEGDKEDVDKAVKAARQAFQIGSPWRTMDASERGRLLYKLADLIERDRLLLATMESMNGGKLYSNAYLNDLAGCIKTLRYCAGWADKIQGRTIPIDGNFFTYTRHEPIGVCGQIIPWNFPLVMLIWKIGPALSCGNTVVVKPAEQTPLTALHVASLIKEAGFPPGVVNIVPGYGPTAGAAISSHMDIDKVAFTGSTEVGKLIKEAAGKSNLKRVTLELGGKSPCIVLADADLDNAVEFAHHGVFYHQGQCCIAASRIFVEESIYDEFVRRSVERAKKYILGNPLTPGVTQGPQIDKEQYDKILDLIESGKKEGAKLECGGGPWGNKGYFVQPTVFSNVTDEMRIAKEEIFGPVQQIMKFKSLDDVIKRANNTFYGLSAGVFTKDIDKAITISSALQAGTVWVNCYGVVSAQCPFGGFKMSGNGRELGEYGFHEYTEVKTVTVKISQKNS
Lamin A splicing: qHTS Assay for Modulators of Lamin A Splicing; Potency, µM (titrated, usually from 46.1 µM), without a hit: at the top dose ratio change, negative = inhibition, usual class: inhibitors; 0.01% of 200,000 active; AID 1487, 2009; HeLa LMNA splicing GFP/RFP minigene ratio, 48 h; active means well fitted inhibition curve with a large enough effect in the signal ratio, with a control signal flat, not every such curve was filed as active; inconclusive means small, poorly fitted or top-dose-only effect, or effect the other way, or a change in a side signal; the % refers to the signal ratio; further: potency means the concentration at half of the fitted maximal effect
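S3 HeLa cells stably expressing lamin A-EGFP splicing minigene plus DsRed2, 600 cells/well, 48 h compound exposure at 37C. Laser-scanning cytometry; analysed as GFP (500-530 nm)/RFP (575-640 nm) total intensity ratio; 0.5% DMSO vehicle.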
HPGD inh: qHTS Assay for Inhibitors of HPGD (15-Hydroxyprostaglandin Dehydrogenase); 15-hydroxyprostaglandin dehydrogenase [NAD(+)] (Homo sapiens), P15428; purified HPGD, NADH fluorescence kinetic, PGE2 substrate; Potency, µM, for inactives: at the top dose activity change, negative = inhibition, usual class: inhibitors; 4.3% of 150,000 active; further: potency means the concentration at half of the fitted maximal effect
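20 nM HPGD preincubated 15 min at room temperature with compound in 50 mM Tris-HCl pH 8, 0.01% Tween 20. Started with 1 mM NAD+ and 30 uM prostaglandin E2; NADH fluorescence (360/450 nm) read 5 times over 30-s intervals, last minus first.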
Starred values were filed as active, the others as inactive; [ ] = another dose, or the depositor's remark. Shown are actives, neighbours in structure and some others; about 10% of the full set was active somewhere. Unless noted, the call rests on the fitted dose curve; in most records, active means well fitted inhibition curve with a large enough effect (not every such curve was filed as active); inconclusive means small, poorly fitted or top-dose-only effect, or another doubt; inactive means no such curve, though single readings can be large or run the other way. Unless noted, on the % scale 0 is the no-effect control and ±100 the full control effect.

Results for CC1CN(C2CCN(C(=O)COc3ccc(Cl)cc3)CC2)CC(C)O1 (stereo unspecified) ?
ALOX12 inhib: -15%; PNC inhibitor: 22; ALDH1A1 inh: 13µM*; Lamin A splicing: -6%; HPGD inh: -2%

Results for CN1CCN(C(=O)C(=O)Nc2c3c(nn2-c2cccc(Cl)c2)CSC3)CC1 ?
Lamin A splicing: 0%[46 µM]

How did CCOC(=O)c1ccc(N)cc1 do in these assays?
ALOX12 inhib: -1%; ALDH1A1 inh: 10%; Lamin A splicing: inconclusive; HPGD inh: -9%

How did Cc1cc(C)c(S(=O)(=O)/N=C2\C=CC(=O)C(Cl)=C2)c(C)c1 do in these assays?
ALOX12 inhib: inconclusive; PNC inhibitor: -14; ALDH1A1 inh: inconclusive; Lamin A splicing: 7%; HPGD inh: 20µM*

How did O=C(Nc1cccc(F)c1)N1CC2(CCN(S(=O)(=O)c3ccccc3)CC2)C1 do in these assays?
ALOX12 inhib: 3%; ALDH1A1 inh: 0%; HPGD inh: -7%

Results for COc1cc(NC(=S)NCCc2ccc(S(N)(=O)=O)cc2)c(OC)cc1Cl ?
ALDH1A1 inh: 11µM*

What do the screens show for `CCOc1ccc(-n2c(=S)sc3c(=O)[nH]c(SCC(=O)NC(C)CC)nc32)cc1` (stereo unspecified)?
ALOX12 inhib: -4%; PNC inhibitor: -83*; ALDH1A1 inh: -9%; Lamin A splicing: 1%; HPGD inh: -14%

What do the screens show for `Cc1nc(Cl)cc(CS(=O)(=O)c2ccc(Cl)cc2)n1`?
ALDH1A1 inh: 20µM*; Lamin A splicing: -6%[46 µM]

What do the screens show for `O=C(CCc1ccc(S(=O)(=O)N2CCOCC2)cc1)N/N=C/c1ccc(F)cc1F`?
ALDH1A1 inh: -9%; Lamin A splicing: -5%[46 µM]

What do the screens show for `COC(=O)/C(=C\c1cc(OC)c(OC)c(OC)c1)c1nc2ccccc2[nH]1`?
ALDH1A1 inh: inconclusive; Lamin A splicing: -10%[46 µM]

How did Cc1ccc(C(=O)NC(=O)OCCn2c(C)cnc2[N+](=O)[O-])cc1 do in these assays?
ALDH1A1 inh: -1%; Lamin A splicing: -4%[9.22 µM]

How did CCC(=C(CC)c1ccc(O)cc1)c1ccc(O)cc1 do in these assays?
ALOX12 inhib: -13%[25.6 µM]; ALDH1A1 inh: 5%[20.9 µM]; Lamin A splicing: inconclusive; HPGD inh: -3%

Results for FC(F)(F)c1ccccc1-c1nc(N2CCOCC2)c2ccccc2n1 ?
ALDH1A1 inh: -6%; Lamin A splicing: -6%

Results for COc1ccccc1-c1nc(NCCN2CCOCC2)c2ccccc2n1 ?
ALDH1A1 inh: -16%; Lamin A splicing: 1%

How did CN=c1scc(-c2cccs2)n1/N=C/c1ccc(O)c(O)c1O do in these assays?
ALOX12 inhib: -22%; PNC inhibitor: inconclusive; ALDH1A1 inh: 6.3µM*; Lamin A splicing: -11%; HPGD inh: 5µM*

Results for COc1ccc(NS(=O)(=O)c2ccc(S(=O)(=O)N3CCCC3)cc2)cc1Cl ?
ALOX12 inhib: -5%; PNC inhibitor: -6; ALDH1A1 inh: 13µM*; Lamin A splicing: inconclusive; HPGD inh: -8%

How did CC(C)Oc1cccc(C(=O)NC(=S)Nc2ccc3c4c(cccc24)CC3)c1 do in these assays?
ALOX12 inhib: inconclusive; PNC inhibitor: 22; ALDH1A1 inh: -8%; Lamin A splicing: inconclusive

How did CCn1c(-c2ccccc2O)n[nH]c1=S do in these assays?
ALOX12 inhib: 3%; PNC inhibitor: -115*; ALDH1A1 inh: inconclusive; Lamin A splicing: 7%; HPGD inh: -21%

What do the screens show for `CCSc1nnc(NC(=O)CSc2nnc(CNC(=O)c3ccccc3F)o2)s1`?
ALOX12 inhib: -1%; PNC inhibitor: -124*; ALDH1A1 inh: inconclusive; Lamin A splicing: inconclusive; HPGD inh: -17%

Results for CC(=O)Nc1ccccc1-c1nnc(SCc2ccccc2Cl)[nH]c1=O ?
ALOX12 inhib: 10%; PNC inhibitor: 44; ALDH1A1 inh: -3%; Lamin A splicing: 15%; HPGD inh: 16µM*
